# Measured values reported in the supplement of paper PMC7530171.
# Where a name gives a salt, the structure may show the parent alone. ± gives the standard deviation.
# Test system: THP-1
# Assay: THP-1 cell loss relative to DMSO control; higher = more host cell loss (toxicity); extreme values may be limits of the assay
# Conditions: 10 µM; 4 days; infection: M. tuberculosis H37Rv
# Experimental: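 OICR kinase inhibitor library screened in duplicate at 10 uM against M. tuberculosis-infected THP-1 macrophages, 4 days at 37 C. THP-1 cell loss (cytotoxicity or loss of adherence) was quantified from Hoechst-stained nuclei counts by high-content imaging and normalised to the 1% DMSO control; 100 = complete loss of host cells.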
row,SMILES,THP-1 cell loss [%]
1,O=C1NCCc2[nH]c(-c3ccncc3)cc21,100
2,N#C/C(=C(/N)Sc1ccc(N)cc1)c1ccccc1C(F)(F)F,78.2 ± 4.7
3,C[C@@H]1CN(CC(=O)Nc2ccc3c(c2)Cc2cccc(-c4cc(=O)cc(N5CCOCC5)o4)c2S3)C[C@H](C)O1,100
4,NC(=O)c1ccc(-c2nc(-c3ccc4c(c3)OCCO4)c(-c3ccccn3)[nH]2)cc1,43.2 ± 50
5,Cn1cncc1[C@@](N)(c1ccc(Cl)cc1)c1ccc2c(c1)c(-c1cccc(Cl)c1)cc(=O)n2C [Tipifarnib],29.6 ± 27
6,CNC(=O)c1cc(Oc2ccc(NC(=O)Nc3ccc(Cl)c(C(F)(F)F)c3)cc2)ccn1 [Sorafenib],100
7,CC(C)(C)c1cnc(CSc2cnc(NC(=O)C3CCNCC3)s2)o1,100
8,CS(=O)(=O)CCNCc1ccc(-c2ccc3ncnc(Nc4ccc(OCc5cccc(F)c5)c(Cl)c4)c3c2)o1 [Lapatinib ditosylate],100
9,COc1cc(O)c2c(c1)/C=C/C[C@H](O)[C@H](O)C(=O)/C=C\C[C@H](C)OC2=O [(5Z)-7-Oxozeaenol],100
10,O=C1NC(=O)c2c1c(-c1ccccc1)cc1[nH]c3ccc(O)cc3c21,77.75 ± 0.7
11,O=C(c1ccc(Nc2nccc(-c3cc4ccccc4s3)n2)cc1)N1CCC(N2CCCC2)CC1,100
12,O=C(NC1CCNCC1)c1n[nH]cc1NC(=O)c1c(Cl)cccc1Cl,90.2 ± 14
13,N#Cc1c(-c2ccccc2)cc(-c2cc(Br)ccc2O)[nH]c1=O,8.6 ± 8.9
14,O=c1[nH]nc(Sc2ncc([N+](=O)[O-])s2)n1-c1ccc2c(c1)OCCO2,31.1 ± 44
15,CN(C)S(=O)(=O)c1ccc2c(c1)/C(=C/c1cc3c([nH]1)CCCC3)C(=O)N2,7.5 ± 1.4
16,Cn1cc(-c2cnc3ccc4ccc(CS(=O)(=O)NCc5ccccn5)cc4c(=O)c3c2)cn1,52.3 ± 67
17,Cc1cc(Nc2cc(N3CCN(C)CC3)nc(/C=C/c3ccccc3)n2)n[nH]1,70.7 ± 19
18,C=CC(=O)Nc1cc2c(Nc3ccc(F)c(Cl)c3)ncnc2cc1C#CC(C)(C)N1CCN(C)CC1,100

row,SMILES,THP-1 cell loss [%]
1,CCN(CC)CC1CCN(c2ncc3ncnc(Nc4ccc(F)c(Cl)c4)c3n2)CC1 [BIBU 1361 dihydrochloride],100
2,COc1cc2ncnc(-n3nc(-c4ccccn4)nc3N)c2cc1OC,67 ± 15
3,O=C(Nc1c[nH]nc1-c1nc2ccc(CN3CCOCC3)cc2[nH]1)NC1CC1,100
4,Cc1ccc(Nc2nccc(N(C)c3ccc4c(C)n(C)nc4c3)n2)cc1S(N)(=O)=O [Pazopanib hydrochloride],100
5,CN(c1ncccc1CNc1nc(Nc2ccc3c(c2)CC(=O)N3)ncc1C(F)(F)F)S(C)(=O)=O,100
6,S=C(NCc1ccc2c(c1)OCO2)N1CCN(c2ncnc3c2oc2ccccc23)CC1,20.7 ± 25
7,COc1cc2ncnc(Nc3ccc(O)c(Br)c3)c2cc1OC,15.2 ± 1.4
8,C[C@@H]1CCN(C(=O)CC#N)C[C@@H]1N(C)c1ncnc2[nH]ccc12,9.64 ± 8.9
9,Cc1ncc(-c2ccnc(Nc3ccc(S(C)(=O)=O)cc3)n2)n1C(C)C,100
10,COc1cc(N2CCC(N3CCN(C)CC3)CC2)ccc1Nc1ncc(Cl)c(Nc2ccccc2S(=O)(=O)C(C)C)n1,26.4 ± 0.6
11,COc1ccc(-c2ccc3ncc4c(c3c2)n(-c2ccc(N3CCNCC3)c(C(F)(F)F)c2)c(=O)n4C)cn1,100
12,Cc1cc(C(=O)N2CCN(c3cccc(Cl)c3)CC2)n(-c2ccccc2)n1,23.2 ± 25
13,CNC(=O)c1ccccc1Sc1ccc2c(/C=C/c3ccccn3)n[nH]c2c1 [Axitinib],14.9 ± 11
14,COc1cc2ncnc(Nc3ccc(O)cc3)c2cc1OC [Janex-1],10.7 ± 0.54
15,CCCCCCCCCCCCCCCCn1cc[n+](Cc2ccccc2)c1C,100
16,CS(=O)(=O)N1CCN(Cc2cc3nc(-c4cccc5[nH]ncc45)nc(N4CCOCC4)c3s2)CC1 [GDC-0941 bismesylate],38 ± 2.2
17,CN(C)c1ccc(/C=C2/C(=O)Nc3ccccc32)cc1,20.5 ± 18
